Measurements: PubChem BioAssay AID720706 (Broad Institute, 2013)
In all, about 350,000 compounds went through this assay and about 5,500 (1.6%) were called active.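 The calls were made as follows: active = significant combined selectivity score with lowered wild-type GFP, culture density cut under 30%, mutant RFP and density less affected; inactive = any of these conditions unmet.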 The sample as a whole holds a higher share of actives than the screen did.

Assay: reduced GFP signal of wild-type E. coli, primary screen, bacterial rRNA inhibitor project, GFP/RFP fluorescence, OD600, single point (AID 720706)
Conditions: E. coli WT GFP vs humanized-ribosome RFP mutants, 24 h; GFP signal change (wild-type ribosome): stronger effect = lower value, DMSO median 0, no signal -100; OD600 change: measured here: OD600 growth, DMSO median 0, no signal -100; RFP signal change: measured here: RFP humanized mutant strains, DMSO median 0, no signal -100, concentration not given here

**Q.** With `CN(C)C(=S)Nc1ccc(Br)cc1Cl` as the compound, how does the GFP signal change (wild-type ribosome) read?
**A.** -21.3% (active)

**Q.** And the OD600 change?
**A.** -3.38%

**Q.** And the RFP signal change?
**A.** -5.33%

**Q.** With `CN1CCN(c2nc(Nc3ccc(O)cc3)nc3ccccc23)CC1` as the compound, how does the GFP signal change (wild-type ribosome) read?
**A.** -21.6% (active)

**Q.** And the OD600 change?
**A.** 2.64%

**Q.** What about the RFP signal change of the same compound?
**A.** 1.85%

**Q.** Which results are given for `CCc1nnc(NC(=O)C2CCN(C(=O)c3ccccc3C)CC2)s1`?
**A.** GFP signal change (wild-type ribosome): 6.89% (inactive); OD600 change: 6.36%; RFP signal change: 0.577%

**Q.** Which GFP signal change (wild-type ribosome) does the source give for `C[C@@H]1CN([C@H](C)CO)S(=O)(=O)c2ccc(-c3ccccc3)cc2O[C@@H]1CN(C)C(=O)CC1CC1` here?
**A.** -1.82% (inactive)

**Q.** What about the OD600 change of the same compound?
**A.** -12.8%

**Q.** What about the RFP signal change of the same compound?
**A.** 1.01%

**Q.** With `O=S(=O)(Nc1ccc(OC(F)(F)F)cc1)c1cccc2nonc12` as the compound, how does the GFP signal change (wild-type ribosome) read?
**A.** -39% (active)

**Q.** What about the OD600 change of the same compound?
**A.** -15.7%

**Q.** And the RFP signal change?
**A.** -10.9%

**Q.** Which results are given for `COc1ccccc1NC(=O)N[C@H]1CC[C@@H](CC(=O)NCc2ccc(Cl)c(Cl)c2)O[C@H]1CO`?
**A.** GFP signal change (wild-type ribosome): -9.75% (inactive); OD600 change: -22.7%; RFP signal change: 1.88%

**Q.** With `COc1cccc(N2C(=O)CN(Cc3ccccc3)C2=S)c1` as the compound, how does the GFP signal change (wild-type ribosome) read?
**A.** -8.56% (inactive)

**Q.** And the OD600 change?
**A.** -0.07%

**Q.** What about the RFP signal change of the same compound?
**A.** 3.96%

**Q.** Which results are given for `CC1CCN(c2c(NCc3ccc(C(=O)NCc4ccccc4)cc3)c(=O)c2=O)CC1`?
**A.** GFP signal change (wild-type ribosome): -2.23% (inactive); OD600 change: 0.92%; RFP signal change: 2.65%

**Q.** Which GFP signal change (wild-type ribosome) does the source give for `Cc1ccc(O)c(NC(=S)NC(=O)COc2ccc(Br)cc2)c1` here?
**A.** -23.6% (active)

**Q.** And the OD600 change?
**A.** -13.5%

**Q.** And the RFP signal change?
**A.** 6.14%

**Q.** For `COc1ccc2c3c(n(C)c2c1)[C@@H](CO)N(C(=O)C1CC1)CC31CN(C(=O)C2CCOCC2)C1`, which GFP signal change (wild-type ribosome) is on record?
**A.** -0.396% (inactive)

**Q.** What about the OD600 change of the same compound?
**A.** 5.66%

**Q.** And the RFP signal change?
**A.** -5.33%

**Q.** For `CN(C)CC(=O)N1[C@H](C#N)[C@H](c2ccccc2-c2cccc(C(=O)N(C)C)c2)[C@@H]1CO`, which GFP signal change (wild-type ribosome) is on record?
**A.** 3.14% (inactive)

**Q.** What about the OD600 change of the same compound?
**A.** 9.94%

**Q.** And the RFP signal change?
**A.** -2.26%

**Q.** What does the source list for `Brc1ccc2c(c1)[C@H]1OCC[C@H]1[C@@H](c1cccs1)N2`?
**A.** GFP signal change (wild-type ribosome): -43.8% (active); OD600 change: -30.6%; RFP signal change: -11.9%

**Q.** For `Cc1ccccc1-c1cnc2c(c1)C(=O)N([C@H](C)CO)C[C@H](C)[C@@H](CN(C)C(=O)c1ccccc1)O2`, which GFP signal change (wild-type ribosome) is on record?
**A.** -6.69% (inactive)

**Q.** What about the OD600 change of the same compound?
**A.** 1.45%

**Q.** What about the RFP signal change of the same compound?
**A.** 1.42%

**Q.** With `COc1cccc(CNC(=O)[C@H]2CCCN2C(=O)[C@H]2CCCN2C(=O)c2ccc(F)cc2)c1` as the compound, how does the GFP signal change (wild-type ribosome) read?
**A.** 2.11% (inactive)

**Q.** What about the OD600 change of the same compound?
**A.** 11.4%

**Q.** And the RFP signal change?
**A.** -3.48%

**Q.** Which results are given for `O=C(Nc1nnc(Cc2ccc(Cl)cc2)s1)c1cccnc1`?
**A.** GFP signal change (wild-type ribosome): -2.18% (inactive); OD600 change: 2.81%; RFP signal change: -2.51%

**Q.** With `CC(C)NC(=O)Nc1ccc2c(c1)C(=O)N(C)[C@@H]1CC[C@H](CC(=O)NCC3CCCCC3)O[C@@H]1CO2` as the compound, how does the GFP signal change (wild-type ribosome) read?
**A.** -0.35% (inactive)

**Q.** What about the OD600 change of the same compound?
**A.** -6%

**Q.** And the RFP signal change?
**A.** 0.584%

**Q.** Which results are given for `CC1CCN(C(=S)NC(=O)c2ccccc2Br)CC1`?
**A.** GFP signal change (wild-type ribosome): 6.21% (inactive); OD600 change: 4.62%; RFP signal change: -0.105%

**Q.** With `COc1ccc(/C=C2\SC(=S)N(CCC(=O)N3CCOCC3)C2=O)cc1OC` as the compound, how does the GFP signal change (wild-type ribosome) read?
**A.** 10.4% (inactive)

**Q.** What about the OD600 change of the same compound?
**A.** 16.7%

**Q.** What about the RFP signal change of the same compound?
**A.** 0.46%

**Q.** Which GFP signal change (wild-type ribosome) does the source give for `COc1ccccc1C(=O)NCCn1cc(SCC(=O)NCc2ccco2)c2ccccc21` here?
**A.** -24.1% (active)

**Q.** What about the OD600 change of the same compound?
**A.** -15.6%

**Q.** And the RFP signal change?
**A.** 1.51%

**Q.** Which GFP signal change (wild-type ribosome) does the source give for `CCC(=O)Nc1ccc2c(c1)nc(CCN1CCN(c3ccccn3)CC1)n2C` here?
**A.** 4.56% (inactive)

**Q.** What about the OD600 change of the same compound?
**A.** 7.29%

**Q.** What about the RFP signal change of the same compound?
**A.** 1.64%

**Q.** Which results are given for `COCC(=O)N1CC2(C1)CN(C(=O)COC)[C@@H](CO)c1c2c2ccc(OC)cc2n1C`?
**A.** GFP signal change (wild-type ribosome): 4.63% (inactive); OD600 change: 7.89%; RFP signal change: 0.659%

**Q.** With `CC(=O)NC(c1ccccc1)c1nc(-c2cccc(C(C)C)c2)cs1` (stereo unspecified) as the compound, how does the GFP signal change (wild-type ribosome) read?
**A.** 2.35% (inactive)

**Q.** And the OD600 change?
**A.** -27.5%

**Q.** What about the RFP signal change of the same compound?
**A.** 4.32%

**Q.** For `C[C@H]1CCCCO[C@H](CN(C)S(=O)(=O)c2ccc(Cl)cc2)[C@@H](C)CN([C@@H](C)CO)C(=O)c2cc(NC(=O)Nc3ccc4c(c3)OCO4)ccc2O1`, which GFP signal change (wild-type ribosome) is on record?
**A.** 2.33% (inactive)

**Q.** And the OD600 change?
**A.** 1.85%

**Q.** What about the RFP signal change of the same compound?
**A.** -3.19%

**Q.** Which GFP signal change (wild-type ribosome) does the source give for `CN1CCN(c2ccc(NC(=O)c3ccc4c(c3)OCCO4)cc2Cl)CC1` here?
**A.** 3.42% (inactive)

**Q.** What about the OD600 change of the same compound?
**A.** 2.75%

**Q.** And the RFP signal change?
**A.** -7.15%

**Q.** What does the source list for `CC(C)(C)C(=O)/C(C#N)=C/c1ccc(O)cc1`?
**A.** GFP signal change (wild-type ribosome): 19.8% (inactive); OD600 change: 5.69%; RFP signal change: -9.62%

**Q.** With `C[C@@H]1CCCCO[C@H](CN(C)S(=O)(=O)c2ccccc2)[C@@H](C)CN([C@H](C)CO)C(=O)c2cc(NC(=O)Nc3ccc(F)cc3)ccc2O1` as the compound, how does the GFP signal change (wild-type ribosome) read?
**A.** 4.23% (inactive)

**Q.** And the OD600 change?
**A.** 5.59%

**Q.** And the RFP signal change?
**A.** -0.807%

**Q.** Which results are given for `Cn1c(CNC(=O)c2ccco2)nnc1SCC(=O)N1CCN(c2ccccc2)CC1`?
**A.** GFP signal change (wild-type ribosome): 4.73% (inactive); OD600 change: 14.2%; RFP signal change: -0.921%

**Q.** With `Cc1ccc(S(=O)(=O)Nc2ccc3c(c2)C(=O)N([C@@H](C)CO)C[C@H](C)[C@@H](CN(C)S(=O)(=O)c2ccc(C)cc2)O3)cc1` as the compound, how does the GFP signal change (wild-type ribosome) read?
**A.** 0.928% (inactive)

**Q.** And the OD600 change?
**A.** 0.52%

**Q.** And the RFP signal change?
**A.** 1.47%

**Q.** Which GFP signal change (wild-type ribosome) does the source give for `COc1ccc(NS(=O)(=O)c2ccc(N3CCN(CCO)CC3)c([N+](=O)[O-])c2)cc1` here?
**A.** -3.32% (inactive)

**Q.** And the OD600 change?
**A.** 8.86%

**Q.** What about the RFP signal change of the same compound?
**A.** 0.35%

**Q.** For `CC(C)=C1SC(N2CCN(c3ccc(C)c(Cl)c3)CC2)=NC1=O`, which GFP signal change (wild-type ribosome) is on record?
**A.** -1.49% (inactive)

**Q.** What about the OD600 change of the same compound?
**A.** -2.03%

**Q.** And the RFP signal change?
**A.** -2.71%

**Q.** What does the source list for `C[C@@H]1CC=CC[C@@H](c2ccccc2)NC(=O)[C@@H](Cc2ccccc2)N(C)C(=O)c2ccccc2O1` (mixture of isomers)?
**A.** GFP signal change (wild-type ribosome): -3.7% (inactive); OD600 change: -8.18%; RFP signal change: -0.954%

**Q.** With `CCCN1C[C@@H](C)[C@@H](OC)CN(C)C(=O)c2cc(NC(=O)NC3CCCCC3)ccc2OC[C@H]1C` as the compound, how does the GFP signal change (wild-type ribosome) read?
**A.** 2.68% (inactive)

**Q.** What about the OD600 change of the same compound?
**A.** 4.16%

**Q.** And the RFP signal change?
**A.** -1.33%
